Source: PubChem BioAssay (National Center for Advancing Translational Sciences (NCATS))
CHX counter – Cycloheximide Counterscreen for Small Molecule Inhibitors of Shiga Toxin. cell reporter, cycloheximide protein synthesis inhibition counterscreen. max response, %. actives 12% (n = 300,000). AID 2314, 2010; in the data active = max response mostly above about 13%, no sharp cut-off; inactive = mostly below about 14%; note: read at 38.3 µM for the half of the compounds with a filed dose; 0% is about no effect
Pf growth 48h – Primary qHTS for delayed death inhibitors of the malarial parasite plastid, 48 hour incubation; P. falciparum luciferase growth in erythrocytes, 48 h; Potency, µM (top dose mostly 28.7 µM), without a hit: top-dose activity change, negative = inhibition, hits mostly inhibitors; actives 5.9% (n = 310,000); AID 504832, 2011; note: potency is the fitted concentration of half-maximal effect; % is set by controls: 0 for no effect and ±100 for the full control effect
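In quantitative HTS format, infected erythrocytes bearing luciferase-reporter parasites were treated for a single generation at 37 C. Luminescence after adding detection reagent served as the growth measure.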
Shiga inhibitor – A qHTS for Small Molecule Inhibitors of Shiga Toxin | Vero cells, Shiga toxin protein synthesis inhibition reporter | AID 2315, 2010 | inhibition, % at 38.7 µM | actives 9.2% (n = 290,000); in the data active = inhibition mostly above about 28%, no sharp cut-off; inactive = mostly below about 43%; note: 0% is about no effect
LmPK inhibitor – qHTS Assay for Inhibitors of Leishmania Mexicana Pyruvate Kinase (LmPK); Q27686; purified LmPK, Kinase-Glo ATP luminescence, 1 h; Potency, µM (doses to about 57.5 µM), for the others: top-dose activity change, negative = inhibition, usual class: inhibitors; actives 0.37% (n = 290,000); note: potency is the fitted concentration of half-maximal effect; % is set by controls: 0 for no effect and ±100 for the full control effect
Target sequence (Q27686 whole entry, looked up): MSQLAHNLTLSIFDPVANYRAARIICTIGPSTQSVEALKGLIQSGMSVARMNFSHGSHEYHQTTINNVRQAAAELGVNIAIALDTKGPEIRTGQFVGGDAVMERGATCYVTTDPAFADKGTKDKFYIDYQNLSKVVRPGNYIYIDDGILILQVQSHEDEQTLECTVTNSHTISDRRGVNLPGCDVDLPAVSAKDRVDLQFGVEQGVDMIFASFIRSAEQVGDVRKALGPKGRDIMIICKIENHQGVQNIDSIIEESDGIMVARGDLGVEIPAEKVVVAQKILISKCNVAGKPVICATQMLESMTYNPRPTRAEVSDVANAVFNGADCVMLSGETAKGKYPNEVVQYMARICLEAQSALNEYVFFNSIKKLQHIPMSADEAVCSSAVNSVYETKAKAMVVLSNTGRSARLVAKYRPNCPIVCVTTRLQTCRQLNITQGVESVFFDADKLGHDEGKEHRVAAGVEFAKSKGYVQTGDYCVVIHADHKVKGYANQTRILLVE
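0.1 nM LmPK, 0.5 mM PEP, 0.1 mM ADP; 50 mM imidazole pH 7.2, 7 mM MgCl2, 50 mM KCl; 1 h RT. Kinase-Glo luminescence readout, normalized to no-enzyme (full inhibition) and uninhibited wells.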
Pf growth 96h – Primary qHTS for delayed death inhibitors of the malarial parasite plastid, 96 hour incubation. P. falciparum luciferase reporter growth, 96 h. Potency, µM (doses to about 28.7 µM), for the others: at the top dose activity change, negative = inhibition, hits mostly inhibitors. actives 6.9% (n = 320,000). AID 504834, 2011; note: potency is the fitted concentration of half-maximal effect; % is set by controls: 0 for no effect and ±100 for the full control effect
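Two-generation exposure (96 h) targets delayed-death phenotype. Reporter parasites carrying integrated firefly luciferase, in red cells at 2% hematocrit and 0.05% parasitemia final, kept at 37 C, 5% CO2; luminescence loss indicates inhibition.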
* marks the source's active call; other numbers are inactive results; u = inconclusive; x = no result shown; [ ] = another dose, or the depositor's remark. Hits are enriched below; roughly 22% of the tested compounds scored in any of these assays. Unless noted, calls come from the whole dose curve; as a rule, active = well fitted inhibition curve with a large enough effect; inconclusive = small, poorly fitted or top-dose-only effect, or another doubt; inactive = no such curve, though single readings can be large or run the other way.

SMILES	CHX counter	Pf growth 48h	Shiga inhibitor	LmPK inhibitor	Pf growth 96h
O=C(O)CC1(CC(=O)Nc2ccc3ccccc3n2)CCCCC1	7.1	-3.9%	-5.3	3.6%	u
CC1(C)Cc2c(C#N)c(N3CCN(C(=O)c4ccco4)CC3)nc(Cc3ccccc3)c2CO1	-6.5	1.65µM*	-17.3	8.1%	4.6%[5.75 µM]
C/C(N)=C(/C#N)C(=O)COC(=O)c1cccc(O)c1	17.2	40.4%	97.3*	-2.1%	266.1%
C/C(=N\NC(=O)C(C)Sc1ccccc1)c1ccc([N+](=O)[O-])cc1 (centres undefined)	-3.2	-11.0%	-7.1	1.1%	9.28µM*
CCCCn1nc(CC(=O)NCCN(CC)CC)c2ccccc2c1=O	1.1	13.0%	-14.3	-4.0%	27.3%
COc1ccc(OC)c(-c2csc(NC(=O)Cc3ccccc3F)n2)c1	27.6*	u	40.6*	-2.4%	-10.3%
COc1ccc(-n2c(-c3ccc(Br)cc3)n[nH]c2=S)cc1	-2.4	-16.1%	x	10µM*	-12.2%
CN1CCN(C(c2ccc(Br)cc2)c2cc(Cl)c3cccnc3c2O)CC1 (centres undefined)	-8.2	11.7µM*	2.7	-11.5%	7.38µM*
COC(=O)c1sc(S(=O)(=O)NCCC(=O)O)c(C(=O)OC)c1C	0.8	8.4%	-13.4	0.6%	0.0%
COC(=O)c1sc(N2C(=O)C(O)=C(C(=O)c3ccc(C)o3)C2c2ccc(OC)c(OC)c2)nc1C (centres undefined)	-3.9	-9.5%	4.5	-0.2%	-13.6%
COc1ccc(-c2ccc(SCC(=O)NCC3CCCO3)nn2)cc1OC (centres undefined)	21.1*	28.3%	7.4	3.7%	119.3%
COc1cc2cc(C(=O)NCCc3ccccc3)[nH]c2cc1OC	11.9	7.9%	25.3	-0.9%	u
CCOc1ccccc1CNC(=O)CCCn1ccc2cc(S(=O)(=O)N3CCCC3)ccc21	-0.4	u	-2.6	4.5%	u
COc1ccccc1CNC(=S)Nc1ccc(S(N)(=O)=O)cc1	-6.7	0.4%	10.5	0.1%	24.5%
C/C(=N\N=c1/scc(C)n1Cc1ccco1)c1cccc([N+](=O)[O-])c1	17.8*	-29.0%	23.6	4.8%	u
O=c1cc(-c2ccc(O)cc2)oc2cc(O[C@@H]3O[C@H](CO)[C@@H](O)[C@H](O)[C@H]3O[C@@H]3OC[C@](O)(CO)[C@H]3O)cc(O)c12	-0.9	10.4µM*	10.8	-2.0%	u
COc1ccc(C(C(=O)NCC2CCCO2)N(Cc2ccccc2)C(=O)CNC(=O)c2ccco2)cc1OC (centres undefined)	-3.4	2.8%	2.3	3.9%	-2.7%
CC(=O)Cn1nnc(-c2ccc(C(F)(F)F)cc2)n1	26.9*	47.9%	60.6*	-4.9%	36.1%
O=C(/C=C/c1c(F)cccc1Cl)Nc1ccncc1	61.5*	73.4%	95.5*	-2.7%	-20.6%
COCCNC(=O)C1CCC(CNS(=O)(=O)c2c(C)cc(C)cc2C)CC1 (centres undefined)	-4.3	u	-2.4	-4.4%	1.8%
Cn1nccc1C(=O)N1CCCC(N2CCN(Cc3ccc4c(c3)OCO4)CC2)C1 (centres undefined)	5.3	-10.8%	-3.9	0.3%	-21.2%
CC(OC(=O)COc1ccc(Nc2ccccc2)cc1)C(=O)N(C)c1ccccc1 (centres undefined)	x	2.0%	x	x	23.7%
COc1cccc(NC(=O)COC(=O)C2CC3CCCC(C2)C3=O)c1 (centres undefined)	x	u	x	x	6.0%
N#Cc1c(-c2ccccc2)ccn(Cc2ccccc2Cl)c1=O	-3.5	u	-13.0	-4.5%	14.7µM*
CC(C)c1ccc(OCc2ccc(C(=O)N(C)C)o2)cc1	65.3*	1.1%[0.00184 µM]	150.5*	0.0%	36.9%
SMILES	CHX counter	Pf growth 48h	Shiga inhibitor	LmPK inhibitor	Pf growth 96h
CN(C)CCCOC1C(C(O)CO)OC2OC(C)(C)O[C@@H]21 (some centres undefined)	x	-10.9%	x	x	-23.5%
CC(C)Cc1csc(NC(=O)c2ccc(Br)cc2)c1C(=O)O	-1.5	48.4%	8.4	2.9%	58.6%
O=C(c1c(F)cccc1F)N1CCN(c2ccccc2F)CC1	10.0	5.9%	-12.7	-0.5%	-7.5%
CCN(CC)C(=O)CSc1nc(N)c2c3c(sc2n1)CC(C)CC3 (centres undefined)	21.4*	x	56.9*	4.9%	u
COc1ccc(-c2cc(C(=O)N3CCc4ccccc4C3)no2)cc1OC	-2.9	-10.2%	-2.9	-1.3%	u
O=C(N/N=C/c1ccc[nH]1)c1ccccc1OCc1ccc(F)cc1	-5.1	-5.3%	-7.2	-1.8%	-9.9%
Cc1nn(C)c(C)c1CNC(=O)c1cc2n(n1)C(C(F)(F)F)CC(c1cccs1)N2 (centres undefined)	-2.1	-6.2%	-3.7	1.5%	7.38µM*
O=C(O)/C=C/C(=O)Nc1ccc(-c2ccccc2)cc1	44.7*	6.2%	91.9*	-3.4%	-2.2%
CC(C)(C)NC(=O)CSC(=Nc1ccc(F)cc1)NC#N	25.5	24.8%	19.9	-0.6%	-1.3%
CCC(C)OC(=O)c1[nH]c2c(c1C)C(=O)CC(c1ccc(N(C)C)cc1)C2 (centres undefined)	41.2*	u	56.8*	-4.2%	4.1%
Cc1ccc(CNC(=O)CSc2nc3ccccc3c3nc(C)nn23)cc1	-4.6	8.4%	44.9	-6.8%	54.0%
Clc1cccc(CSc2ccc(-c3cccnc3)nn2)c1	28.9*	-6.5%	50.7	3.6%	12.2%
CCC(C)NCCOCCOc1ccc(Cl)c2ccccc12 (centres undefined)	4.8	u	-23.9	17.5%	13.0%
CCCOc1ccc(-c2nc(C#N)c(N3CCN(CC)CC3)o2)cc1	-1.1	u	-2.2	-1.8%	10.4µM*
COc1ccc(S(=O)(=O)N2CCCCCC2)cc1C(=O)OCc1c(C)noc1C	-7.9	u	-6.0	0.6%	u
N=C(N)SCc1cn2ccccc2n1	11.9	6.0%	-2.1	-4.6%	18.7%
CS(=O)(=O)c1ccccc1-c1nnc(NC(=O)C2=COCCO2)o1	x	17.5%	x	x	8.1%
CCc1ccccc1NC(=O)CNC(=O)c1ccccc1OCc1c(C)noc1C	x	-16.7%	x	x	-1.4%
